Laboratory results: PubChem BioAssay (NCATS)
Records with an inconclusive call do not appear. Active and inactive are the calls of the source. Unless noted, calls follow the shape of the dose curve; as a rule, active = well fitted curve in the direction sought with a large enough effect; inconclusive = small, poorly fitted or top-dose-only effect, or another doubt; inactive = no such curve, though single readings can be large; an effect the other way counts as inactive or inconclusive.

Columns and labels:
[1] = Validation qHTS assay for inhibitors of Activation Induced Cytidine Deaminase (AID): UDG Counterscreen signal (AID 1347427); also: 0% is about no effect
Method in brief: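 Counterscreen read of UDG activity (2 U/mL, 4/3x) in the FRET deamination format with AID (1 uM, 4/3x), DJC20/DJC23 substrates (250 nM, 4x), 4 h at room temperature. NaOH stop, fluorescence at 560 ex/665 em.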

[2] = target: Single-stranded DNA cytosine deaminase (Homo sapiens) (UniProt Q9GZX7); experiment: Validation qHTS assay for inhibitors of Activation Induced Cytidine Deaminase (AID): AID signal (AID 1347429); also: % is scaled to controls: 0 for no effect and ±100 for the full control effect
Sequence of Single-stranded DNA cytosine deaminase (Homo sapiens) (Q9GZX7 whole entry, looked up): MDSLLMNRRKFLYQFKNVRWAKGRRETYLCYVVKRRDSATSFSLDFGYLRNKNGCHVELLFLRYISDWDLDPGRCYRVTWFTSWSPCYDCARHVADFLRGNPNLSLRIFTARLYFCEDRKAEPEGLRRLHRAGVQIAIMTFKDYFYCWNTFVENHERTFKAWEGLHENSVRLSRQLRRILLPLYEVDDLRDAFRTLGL
Method in brief: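 FRET deamination assay: 1 uM AID (4/3x stock) with UDG, compound up to 114 uM, then 250 nM DJC20/DJC23 substrate (4x stock) for 4 hr at room temperature. NaOH added, 30 min; fluorescence read 540/590 nm.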

[3] = Primary qHTS for inhibitors of La Crosse Virus (LACV) - induced cell death in SH-SY5Y cells (AID 1508616);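 also: top concentration of the series differs between compounds; 0% = infected DMSO wells and 100% = uninfected DMSO wells; higher means more rescue of cells from virus-induced death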
Method in brief: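 SH-SY5Y cells (6000/well) plated 24 h, then given compounds by pin transfer and LACV at 0.01 MOI for 6 days at 37C. Viability measured by ATPLite luminescence, normalized to infected DMSO and uninfected DMSO.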

[4] = target: Calcium and integrin-binding protein 1 (Homo sapiens) (UniProt Q99828); experiment: Validation qHTS for Identification of Calcium Integrin Binding protein 1 (CIB1) Competitor (AID 1508618); also: % is scaled to controls: 0 for no effect and ±100 for the full control effect
Sequence of Calcium and integrin-binding protein 1 (Homo sapiens) (Q99828 whole entry, looked up): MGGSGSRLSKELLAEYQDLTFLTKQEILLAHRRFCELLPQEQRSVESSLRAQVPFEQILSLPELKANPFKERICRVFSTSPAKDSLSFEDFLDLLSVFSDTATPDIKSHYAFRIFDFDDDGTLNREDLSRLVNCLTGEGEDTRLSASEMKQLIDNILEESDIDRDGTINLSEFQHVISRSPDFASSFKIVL
Method in brief: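 In this qHTS validation, the LOPAC set (up to 114 uM) was tested for blocking CIB1 binding to a fluorescein-tagged alphaIIb peptide, with FP detection at 480/540 nm.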

Papain (Carica papaya) = Papain (Carica papaya) (UniProt P00784); experiment: Primary qHTS assay for inhibitors of the protease papain (AID 1645873);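 also: papain turnover of Z-FR-AMC read as the AMC fluorescence gain over 10 min; series mostly up to about 50 µM; % is scaled to controls: 0 for no effect and ±100 for the full control effect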
Sequence of Papain (Carica papaya) (P00784 whole entry, looked up, the tested form may be a part): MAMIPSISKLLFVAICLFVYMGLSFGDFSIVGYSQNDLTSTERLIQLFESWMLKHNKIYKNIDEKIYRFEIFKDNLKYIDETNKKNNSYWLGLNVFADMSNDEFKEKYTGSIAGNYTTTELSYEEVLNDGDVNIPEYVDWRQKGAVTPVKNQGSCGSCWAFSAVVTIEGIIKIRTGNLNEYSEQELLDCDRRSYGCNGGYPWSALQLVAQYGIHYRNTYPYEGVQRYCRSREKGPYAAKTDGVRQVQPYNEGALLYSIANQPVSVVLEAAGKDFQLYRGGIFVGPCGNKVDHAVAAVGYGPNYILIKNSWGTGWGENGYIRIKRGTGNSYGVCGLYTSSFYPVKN

[5] = Primary qHTS for inhibitors of nuclear receptor binding SET domain protein 2 (NSD2) in an isogenic RCH-ACV NSD2 p.E1099K mutant (9B) (AID 1645876); also: potency is read from the fitted curve at half-maximal effect; nearly all actives have a fitted effect of over 70% in size
[6] = Primary qHTS for small molecule stabilizers of the endoplasmic reticulum resident proteome: Secreted ER Calcium Modulated Protein (SERCaMP) assay (AID 1508630); also: % is scaled to controls: 0 for no effect and ±100 for the full control effect
Method in brief: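 GLuc-SERCaMP-expressing SH-SY5Y cells, pretreated 16 h with compound, are challenged with thapsigargin to empty ER calcium stores; after 4 h, coelenterazine is added directly to the medium and luminescence is imaged.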

[7] = target: Protein phosphatase 1D (Homo sapiens) (UniProt O15297); experiment: RapidFire Mass Spectrometry qHTS Assay for Modulators of WT P53-Induced Phosphatase 1 (WIP1) (AID 1347424);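 also: amount of dephosphorylated VEPPL-S-QETFS peptide product formed by WIP1; series mostly up to about 63 µM; plate controls were DMSO wells for no effect and GSK830371 inhibitor control at 10 µM for full effect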
Sequence of Protein phosphatase 1D (Homo sapiens) (O15297 whole entry, looked up): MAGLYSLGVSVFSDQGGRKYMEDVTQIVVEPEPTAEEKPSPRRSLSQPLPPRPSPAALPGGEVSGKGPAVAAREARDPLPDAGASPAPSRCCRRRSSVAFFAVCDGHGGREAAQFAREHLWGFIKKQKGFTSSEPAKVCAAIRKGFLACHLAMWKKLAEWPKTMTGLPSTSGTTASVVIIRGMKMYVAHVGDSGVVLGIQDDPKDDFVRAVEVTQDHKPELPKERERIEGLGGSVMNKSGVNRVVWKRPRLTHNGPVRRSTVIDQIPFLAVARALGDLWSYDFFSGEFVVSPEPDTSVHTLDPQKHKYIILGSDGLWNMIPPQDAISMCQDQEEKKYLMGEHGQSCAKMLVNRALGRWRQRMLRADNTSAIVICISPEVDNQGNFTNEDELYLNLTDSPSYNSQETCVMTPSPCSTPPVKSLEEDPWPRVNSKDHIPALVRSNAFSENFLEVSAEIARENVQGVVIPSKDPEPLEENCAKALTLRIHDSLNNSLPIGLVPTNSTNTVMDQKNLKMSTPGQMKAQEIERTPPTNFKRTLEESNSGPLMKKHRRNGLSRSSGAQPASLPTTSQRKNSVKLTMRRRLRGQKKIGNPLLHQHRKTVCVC
Method in brief: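 10 nM WIP1 + cpd, 1 h RT; + 2 uM VEPPL-pS-QETFS, 5 min RT; stop 0.5% formic acid; labelled product standard 1 uM; RapidFire MS. Buffer 50 mM Tris pH 7.5, 30 mM MgCl2, 1 mM TCEP.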

[8] = target: Protein phosphatase 1D (Homo sapiens) (UniProt O15297); experiment: Rhodamine-PBP qHTS Assay for Modulators of WT P53-Induced Phosphatase 1 (WIP1) (AID 1347425); also: % of control where 0% means no effect
Method in brief: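 Steps: enzyme with Rh-PBP sensor and compounds, room-temperature incubation of 1 hr, baseline read, addition of VEPPL-pS-QETFS (10 uM final), kinetic fluorescence reads at 525/598 nm. Activity equals final minus baseline signal.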

[9] = target: Calcium and integrin-binding protein 1 (Homo sapiens) (UniProt Q99828); experiment: Primary qHTS for Identification of Calcium Integrin Binding Protein 1 (CIB1) Competitor (AID 1508620)
Method in brief: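 CIB1-GST (1 uM final) and compound incubated 15 min at room temperature before adding FITC-alphaIIb peptide tracer (100 nM final). Competition for binding read by fluorescence polarization (ex 480, em 540) after another 15 min at room temperature.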

[10] = target: Cytochrome P450 2D6 (Homo sapiens) (UniProt P10635); experiment: Cytochrome P450 family 2 subfamily D member 6 (CYP2D6) small molecule antagonists: luciferase biochemical (cell-free) qHTS assay (AID 1645840; active = well fitted curve in the direction sought with a large enough effect in the repeat runs; an effect the other way counts as inactive or inconclusive; also: nearly all actives have a fitted effect of over 55% in size; also: potency is read from the fitted curve at half-maximal effect)
Sequence of Cytochrome P450 2D6 (Homo sapiens) (P10635 whole entry, looked up): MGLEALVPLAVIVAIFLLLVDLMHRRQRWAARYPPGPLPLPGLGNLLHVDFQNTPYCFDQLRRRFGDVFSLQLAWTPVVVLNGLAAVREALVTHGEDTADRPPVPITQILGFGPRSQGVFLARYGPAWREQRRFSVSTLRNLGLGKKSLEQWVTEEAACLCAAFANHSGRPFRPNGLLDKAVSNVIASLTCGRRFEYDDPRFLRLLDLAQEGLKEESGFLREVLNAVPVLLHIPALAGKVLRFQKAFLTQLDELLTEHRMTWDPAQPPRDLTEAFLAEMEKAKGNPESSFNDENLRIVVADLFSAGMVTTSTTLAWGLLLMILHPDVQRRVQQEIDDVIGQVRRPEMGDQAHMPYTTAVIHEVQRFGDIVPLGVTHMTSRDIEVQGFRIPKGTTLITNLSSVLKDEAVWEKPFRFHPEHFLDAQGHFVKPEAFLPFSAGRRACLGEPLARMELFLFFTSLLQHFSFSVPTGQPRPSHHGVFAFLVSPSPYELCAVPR
Method in brief: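 P450-Glo luminescent screen: recombinant CYP2D6 enzyme–proluciferin substrate mix preincubated with compound 10 min at room temperature, then NADPH regeneration added for 1 h at room temperature. Detection reagent added for 20 min; luciferin light read as relative luminescence units.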

[11] = target: Cytochrome P450 2C9 (Homo sapiens) (UniProt P11712); experiment: Cytochrome P450 family 2 subfamily C member 9 (CYP2C9) small molecule antagonists: luciferase biochemical (cell-free) qHTS assay (AID 1645842; active = well fitted curve in the direction sought with a large enough effect in the repeat runs; an effect the other way counts as inactive or inconclusive; also: nearly all actives have a fitted effect of over 55% in size; also: potency is read from the fitted curve at half-maximal effect)
Sequence of Cytochrome P450 2C9 (Homo sapiens) (P11712 whole entry, looked up): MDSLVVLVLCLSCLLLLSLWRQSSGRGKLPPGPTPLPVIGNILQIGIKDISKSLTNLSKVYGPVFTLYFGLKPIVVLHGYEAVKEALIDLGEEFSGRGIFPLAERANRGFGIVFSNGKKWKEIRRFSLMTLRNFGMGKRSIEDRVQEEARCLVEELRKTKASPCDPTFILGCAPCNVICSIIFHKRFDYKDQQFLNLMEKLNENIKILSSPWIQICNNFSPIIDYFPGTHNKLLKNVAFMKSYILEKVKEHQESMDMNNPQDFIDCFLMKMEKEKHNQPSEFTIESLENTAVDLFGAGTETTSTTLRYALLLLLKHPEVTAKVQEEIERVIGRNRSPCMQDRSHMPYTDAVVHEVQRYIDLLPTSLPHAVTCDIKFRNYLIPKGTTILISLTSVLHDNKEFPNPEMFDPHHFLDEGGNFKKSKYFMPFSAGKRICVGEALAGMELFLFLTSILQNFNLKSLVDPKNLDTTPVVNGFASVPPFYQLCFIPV
Method in brief: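 Luminescence, after 20 min with luciferin detection reagent, reflected CYP2C9 turnover during a 1 h NADPH-driven reaction at 37C. Enzyme-substrate mix contained 0.4% bovine serum albumin and was preincubated with compound 10 min at room temperature.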

[12] = target: N-terminal Xaa-Pro-Lys N-methyltransferase 1 (Homo sapiens) (UniProt Q9BV86); experiment: Confirmatory qHTS for Inhibitors of N-terminal methyltransferase 1 (NTMT1): MTaseGlo Assay (AID 1645874); conditions: NTMT1 enzyme, MTase-Glo SAH luminescence; also: potency is read from the fitted curve at half-maximal effect; nearly all actives have a fitted effect of over 65% in size
Sequence of N-terminal Xaa-Pro-Lys N-methyltransferase 1 (Homo sapiens) (Q9BV86 whole entry, looked up): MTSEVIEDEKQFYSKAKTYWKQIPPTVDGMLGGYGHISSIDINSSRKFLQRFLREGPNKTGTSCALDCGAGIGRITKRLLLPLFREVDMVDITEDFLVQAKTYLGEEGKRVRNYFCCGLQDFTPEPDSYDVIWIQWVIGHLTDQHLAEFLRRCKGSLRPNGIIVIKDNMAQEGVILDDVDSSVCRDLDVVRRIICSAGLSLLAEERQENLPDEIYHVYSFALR
Method in brief: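 Compounds are incubated with 125 nM NTMT1 and 100 uM SAM for 15 min before the SPKRIA peptide (1 uM) starts a 30 min room-temperature methylation. SAH is measured by coupled luciferase luminescence and curves fitted to a Hill equation.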

[13] = A High-Content qHTS Against Drug Library for the Identification of Small Molecules that Inhibit DYT1 Early Onset Primary Dystonia-Associated Cell Pathology (AID 1645839; calls by dose curve; also: potency is read from the fitted curve at half-maximal effect)
Method in brief: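 In this high-content image screen, delE TorsinA mislocalization in inducible Flp-In 293 cells is scored as %pathology, with cell count serving as the counterscreen. Compound exposure lasts 48 h under tetracycline induction in reduced-serum medium.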

[14] = Cell Viability qHTS for small molecule stabilizers of the endoplasmic reticulum resident proteome (AID 1508629); conditions: cell viability counter-screen, 100 nM thapsigargin for final 4 h

Cc1nc2sccn2c(=O)c1CCN1CCC(=C(c2ccccc2)c2ccc(F)cc2)CC1
inactive: Potency [1] | Potency [2] | Potency [3]

Cn1cc(C2=C(c3ccc(Cl)cc3Cl)C(=O)NC2=O)c2ccccc21
active: Potency [5] 6510 nM
inactive: Potency [1] | Potency [2] | Potency [3] | outcome [4] | Potency (Papain (Carica papaya))

COc1ccccc1N1CCN(CCN(C(=O)c2ccc(I)cc2)c2ccccn2)CC1
inactive: Potency [1] | Potency [2] | Potency [3]

NC(=S)NCCC[C@H](N)C(=O)O
inactive: Potency [1] | Potency [2] | Potency [3] | Potency [6]

OC[C@H]1O[C@@H](n2cnc3c(Nc4ccccc4)ncnc32)[C@H](O)[C@@H]1O
inactive: Potency [1] | Potency [2] | Potency [3] | Potency [6]

CO/S(=N\S(=O)(=O)c1ccc(Cl)cc1)c1ccc([N+](=O)[O-])cc1 (stereo not drawn)
inactive: Potency [1] | Potency [2] | Potency [3]

Cc1c(Nc2ncccc2C(=O)O)cccc1C(F)(F)F
inactive: Potency [7] | outcome [8] | Potency [3] | Potency [9] | Potency [6] | Potency [10] | Potency [11]

N#C/C(=C\c1c[nH]c2ccccc12)C(=O)c1ccc(O)c(O)c1
inactive: Potency [1] | Potency [2] | Potency [3]

CN=c1nc(-c2ccccc2)n(-c2ccccc2)s1
active: Potency [12] 851 nM
inactive: Potency [1] | Potency [2] | Potency [3] | outcome [4] | Potency [6]

CCc1c(C(=O)NCCc2ccc(N3CCCCC3)cc2)[nH]c2ccc(Cl)cc12
inactive: Potency [1] | Potency [2] | Potency [3]

CCCCCCCCCCCCCCCCCC(=O)NCC(COP(=O)([O-])OCC[N+](C)(C)C)OCC (stereo not drawn)
inactive: Potency [1] | Potency [2]

COC(=O)Nc1nc2ccc(C(=O)C3CC3)cc2[nH]1
inactive: Potency [7] | outcome [8] | Potency [10]
active: Potency [5] 376 nM

[O-][n+]1ccccc1SSc1cccc[n+]1[O-]
active: Potency [13] 3160 nM | Potency [10] 1340 nM | Potency [11] 1340 nM | Potency [5] 82 nM
inactive: Potency [7] | outcome [8] | Potency [9]

CCCn1c(=O)c2[nH]c(-c3ccc(OCC(=O)NCCN)cc3)nc2n(CCC)c1=O
inactive: Potency [1] | Potency [2] | Potency [3] | Potency [6]

CCCSc1ccc2nc(NC(=O)OC)[nH]c2c1
active: Potency [5] 422 nM
inactive: Potency [7] | outcome [8] | Potency [9] | Potency [6] | Potency [10] | Potency [11]

C#CCN1C(C)=C(C(=O)OC)C(c2cccc([N+](=O)[O-])c2)C(C(=O)OCC)=C1C (stereo not drawn)
inactive: Potency [1] | Potency [2] | Potency [3] | Potency [6]

CN(C)c1ccc(C(=C2C=CC(=[N+](C)C)C=C2)c2ccccc2)cc1
inactive: Potency [7]
active: Potency [10] 8710 nM | Potency [5] 94.4 nM

C[N+](C)(C)CC(=O)[O-]
inactive: Potency [1] | Potency [2] | Potency [3]

CN(C)c1ccc(N=NS(=O)(=O)O)cc1
active: Potency [10] 2370 nM | Potency [11] 728 nM
inactive: Potency [7] | outcome [8] | Potency [3] | Potency [9] | max response [14] 4.58%

CCCCC1C(=O)N(c2ccccc2)N(c2ccc(O)cc2)C1=O (stereo not drawn)
active: Potency [11] 8710 nM | Potency [5] 531 nM
inactive: Potency [7] | Potency [3] | Potency [9] | Potency [6]

O=c1cc(-c2ccccc2)oc2ccccc12
active: Potency [11] 15400 nM | Potency [12] 50100 nM
inactive: Potency [7] | outcome [8] | Potency [3] | Potency [9]

COc1cc2nc(N3CCN(C(=O)OCc4ccccc4)C(C(=O)NC(C)(C)C)C3)nc(N)c2cc1OC (stereo not drawn)
inactive: Potency [1] | Potency [2] | Potency [3]

Cc1ccccc1CNc1ncnc2c1ncn2C1OC(CO)C(O)C1O (stereo not drawn)
inactive: Potency [1] | Potency [2] | Potency [3] | Potency [6]

CC(C)ON([C@@H](C(=O)NO)C(C)C)S(=O)(=O)c1ccc(-c2ccccc2)cc1
inactive: Potency [1] | Potency [2]

CN1CCc2cc(O)c(O)cc2C(c2ccccc2)C1 (stereo not drawn)
inactive: Potency [1] | Potency [2] | Potency [3]

O=C(O)c1cc(O)c(O)c(O)c1
inactive: Potency [7] | outcome [8] | Potency [3] | Potency [13] | Potency [10]

Cc1ccc(C(=O)O[C@H](C(=O)O)[C@@H](OC(=O)c2ccc(C)cc2)C(=O)O)cc1 (tested in a mixture with another compound)
inactive: Potency [1] | Potency [2] | Potency [3]

O=C1CN(/N=C/c2ccc(-c3ccc([N+](=O)[O-])cc3)o2)C(=O)N1
inactive: max response [14] 25.5%

C[S+](CC[C@H](N)C(=O)O)C[C@H]1O[C@@H](n2cnc3c(N)ncnc32)[C@H](O)[C@@H]1O (stereo partly drawn)
inactive: Potency [10]

Nc1ncnc2c1c(I)cn2[C@@H]1C[C@H](N)[C@@H](O)[C@H]1O
active: Potency [12] 3650 nM
